From PubChem
PME-1 inh – blocks human protein phosphatase methylesterase 1; recombinant PME-1, FP-Rh probe fluorescence polarization; inhibition, % at 5.9 µM; hit rate 0.53% among 320,000;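 active = inhibition above the campaign mean of all compounds plus 3 SD, cut at about 26% in these data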;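 also: competitive labeling of PME-1 active site by serine hydrolase directed probe; 0% = PME-1 with DMSO and 100% = wells lacking PME-1 enzyme; inhibitors block probe labeling so polarization falls and inhibition rises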
GSTO1 counter – GSTO1 inhibition, counter-screen for RBBP9 inhibitors; P78417; recombinant GSTO1, activity-based probe fluorescence polarization; inhibition, % at 5.96 µM; hit rate 1.1% among 300,000; AID 1974;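 active = inhibition above the campaign mean inhibition plus 3 SD, cut at about 35% in these data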;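 also: 0% = GSTO1-1 with DMSO and 100% = wells lacking GSTO1-1 enzyme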
Target sequence (P78417 whole entry, looked up): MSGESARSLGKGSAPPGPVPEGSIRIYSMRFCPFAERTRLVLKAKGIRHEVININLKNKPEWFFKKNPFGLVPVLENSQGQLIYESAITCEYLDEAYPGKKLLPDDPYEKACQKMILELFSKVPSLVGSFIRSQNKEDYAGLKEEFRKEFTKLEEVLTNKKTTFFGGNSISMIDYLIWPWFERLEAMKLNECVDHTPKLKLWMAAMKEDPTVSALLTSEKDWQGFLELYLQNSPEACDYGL
Fam108B counter – Fam108B inhibition, counter-screen for RBBP9 inhibitors. recombinant Fam108B, FP-Rh probe fluorescence polarization. inhibition, % at 9.51 µM. hit rate 0.33% among 300,000;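 active = inhibition above the screen mean inhibition plus 3 SD, computed separately per campaign, cut at about 18% in these data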;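 also: inhibitors lower polarization as less probe binds the enzyme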
LYPLA2 counter – blocks human lysophospholipase 2, a PME1 counter-screen | O95372 | recombinant LYPLA2, FP-Rh probe fluorescence polarization | inhibition, % at 5.9 µM | hit rate 0.38% among 320,000 | AID 2177;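 active = inhibition above the screen-wide mean plus 3 SD, limit set per campaign, cut at about 26% in these data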;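 also: 0% = LYPLA2 with DMSO and 100% = wells lacking LYPLA2 enzyme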
PAD4 FP inh – inhibitors of human PAD4; inhibition, % at 6.36 µM; hit rate 0.41% among 330,000; recombinant PAD4, RCA probe fluorescence polarization; Q9UM07;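 active = percent inhibition above a cutoff equal to the mean of all tested compounds plus 3 SD, cut at about 15% in these data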;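 also: 0% = PAD4 with RCA probe and DMSO and 100% = probe without PAD4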
LYPLA1 inh – blocks human lysophospholipase 1, a PME1 counter-screen. recombinant LYPLA1, FP-Rh probe fluorescence polarization. inhibition, % at 5.9 µM. hit rate 0.16% among 320,000. AID 2174;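 active = inhibition above the mean of all tested compounds plus 3 SD, set per campaign, cut at about 14% in these data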;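 also: inhibitors block serine hydrolase probe labeling of LYPLA1 so polarization falls; 0% = enzyme with DMSO and 100% = wells lacking LYPLA1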
Target sequence (O75608 whole entry, looked up): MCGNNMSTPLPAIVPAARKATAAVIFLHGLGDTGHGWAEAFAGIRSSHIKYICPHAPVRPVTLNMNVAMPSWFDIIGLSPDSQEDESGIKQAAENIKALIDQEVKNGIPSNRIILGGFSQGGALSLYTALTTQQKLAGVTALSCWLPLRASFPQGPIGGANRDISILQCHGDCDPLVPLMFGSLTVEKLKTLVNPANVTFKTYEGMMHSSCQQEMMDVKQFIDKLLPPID
GSTO1 confirm – GSTO1 (human) inhibition, confirmation; AID 2176; shares compounds with GSTO1 counter; recombinant GSTO1, probe fluorescence polarization; hit rate 54% among 2,400; inhibition, % at 5.96 µM;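 active = inhibition above the primary screen's cutoff, its mean inhibition plus 3 SD, cut at about 35% in these data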;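 also: loss of polarization as inhibitors block binding of rhodamine sulfonate ester activity probe; 0% = GSTO1 with DMSO and 100% = wells lacking GSTO1 enzyme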
LYPLA1 conf – LYPLA1 (human) inhibition, confirmation counter-screen; shares compounds with LYPLA1 inh; AID 2233; recombinant LYPLA1, FP-Rh probe fluorescence polarization; inhibition, % at 5.9 µM; hit rate 69% among 480;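 active = mean inhibition across replicates above the hit cutoff set in the primary screen, cut at about 15% in these data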;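 also: loss of FP-Rh probe labeling of LYPLA1 seen as lower polarization; 0% = LYPLA1 with DMSO and 100% = wells lacking LYPLA1 enzyme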
LYPLA2 conf – LYPLA2 (human) inhibition, confirmation counter-screen. recombinant LYPLA2, FP-Rh probe fluorescence polarization. inhibition, % at 5.9 µM. hit rate 72% among 1,100. shares compounds with LYPLA2 counter;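 active = mean inhibition across replicates above the hit cutoff set in the primary screen, cut at about 26% in these data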;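 also: blocked labeling of the enzyme by serine hydrolase FP-Rh probe lowers polarization; 0% = enzyme with DMSO and 100% = wells lacking LYPLA2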
PAD4 confirm – PAD4 (human) inhibition, confirmed; shares compounds with PAD4 FP inh; recombinant PAD4, RCA probe fluorescence polarization; inhibition, % at 6.36 µM; hit rate 28% among 1,200;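 active = mean inhibition across replicates above the hit cutoff set by the earlier primary screen, cut at about 15% in these data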;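 also: inhibitors block active-site labeling by the probe so polarization falls; 0% = PAD4 with probe and DMSO and 100% = probe without PAD4 enzyme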
* marks the source's active call; other numbers are inactive results; nt = no result given. The list is not random: actives were taken first. Their share in the collection is about 1.8%.

SMILES	PME-1 inh	GSTO1 counter	Fam108B counter	LYPLA2 counter	PAD4 FP inh	LYPLA1 inh	GSTO1 confirm	PAD4 confirm	others
Oc1ccc(O)c(-c2cnns2)c1	1	89*	2	-3	0	-7	-5	nt
Cc1ccc(-c2cc(O)cc3sc(=O)oc23)cc1C	0	53*	3	-9	7	-11	8	nt
COc1cc(OC)c(NC(=S)Nc2cccc(C(C)=O)c2)cc1Cl	11	-4	16	6	0	-7	nt	nt
COc1ccc(-c2[nH]ncc2CN(C)CC2CCCCO2)cc1F (centres undefined)	5	9	4	0	1	-1	nt	nt
CC1=NN(c2ccccc2)C(=O)C1	0	72*	-2	-2	45*	1	10	-3
CCOc1cc(CNc2ccc(N(C)C)cc2)cc(Br)c1OCC(=O)NC(C)(C)C	9	81*	3	11	23*	2	4	0
NC(=O)c1c(NC(=O)c2ccccc2)sc2c1CCC2	3	4	5	7	-6	-2	nt	nt
O=C(O)/C=C/C(=O)Nc1ccc(O)cc1	13	59*	0	14	60*	3	8	4
CCCCC1=CC2=C(c3ccco3)C(=O)C(C)(OC(=O)c3ccc(OC)cc3)C(=O)C2=CN1CCOC (centres undefined)	11	11	2	0	1	-1	nt	nt
COc1ccc(OC)c(N(CC(=O)N2CCN(c3cc(Cl)ccc3C)CC2)S(C)(=O)=O)c1	-1	1	4	0	0	0	nt	nt
Oc1oc(-c2cccc3ccccc23)nc1/C=N/c1nccs1	-6	-5	-3	-4	-1	-7	nt	nt
O=C(NC1(O)C(=O)c2ccccc2C1=O)c1ccc(C(F)(F)F)cc1	8	84*	7	5	40*	-1	77*	40*
COc1ccc(C(c2c(C)[nH]n(-c3ccccc3)c2=O)c2c(C)[nH]n(-c3ccccc3)c2=O)cc1OC	5	69*	1	-3	69*	-4	22	0
Cc1cc(Br)c(NC(=O)Cn2c([N+](=O)[O-])cnc2C)cc1C	-4	4	2	3	4	-3	nt	nt
CN(C)c1cc(Cl)c2nonc2c1N	6	60*	9	6	40*	1	35	-9
COc1ccc(CCn2c(N)c(C#N)c3nc4ccccc4nc32)cc1OC	34*	57*	4	6	24*	0	-5	-11
CC1=NN(c2ccc(C)cc2C)C(=O)C1C(c1ccccc1O)C1C(=O)N(c2ccc(C)cc2C)N=C1C (centres undefined)	0	56*	-2	5	45*	-1	10	-16
Cc1cc(C)c(CN2CCN(C(=O)Cn3cnc4c(OCc5ccccc5)ncnc43)CC2)c(C)c1	nt	nt	nt	nt	4	nt	nt	nt
CCOc1ccc2noc3c2c1C(=O)c1ccccc1-3	17	40*	14	24	135*	20*	13	131*	LYPLA1 conf=12
CC(=O)N(C1=C(N2CCOCC2)C(=O)c2ccccc2C1=O)c1ccc(C(=O)O)cc1	7	61*	1	1	17*	2	55*	-6
Oc1c(Br)cc(Br)cc1C=Nc1cccc2ncccc12	20	73*	16	0	37*	5	6	-10
COc1ccc(NC(=O)CSc2n[nH]c(=O)n2Cc2ccccc2)cc1Cl	-11	-4	-1	-7	0	-3	nt	nt
O=c1ccc(-c2ccccc2)nn1Cc1ccccc1	2	7	2	8	-5	4	nt	nt
COc1ccc(S(=O)(=O)N(C)C[C@H]2Oc3c(NC(=O)C4CCCCC4)cccc3C(=O)N([C@H](C)CO)C[C@@H]2C)cc1	nt	nt	nt	nt	-1	nt	nt	nt
O=C(CCn1c(=O)[nH]c2ccsc2c1=O)N1CCN(c2cccc(Cl)c2)CC1	4	12	3	9	3	4	nt	nt
